Assay [1] in a line: NCI Yeast Anticancer Drug Screen. Data for the rad50 strain (AID 155).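 Also: 0% = growth of vehicle-only cultures of the same strain.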 The settings on record: S. cerevisiae rad50 strain growth inhibition; at 50.0 µM; hits give high values. Put shortly: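 Inhibition values express reduced yeast growth in compound-treated cultures relative to vehicle-treated controls.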
A short description of assay [2]: NCI Yeast Anticancer Drug Screen. Data for the mec2-1 strain (AID 157). The settings on record: S. cerevisiae mec2-1 strain, at 50.0 µM, hits give high values. Put shortly:
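Readout is yeast growth inhibition, normalised to vehicle-treated controls, in the mec2-1 strain exposed to compound.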

Assay [3] can be described thus: NCI Yeast Anticancer Drug Screen. Data for the sgs1 mgt1 strain (AID 161).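 Also: 0% = growth of cultures given vehicle only.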 The settings on record: S. cerevisiae sgs1 mgt1 strain, at 50.0 µM, hits give high values. Put shortly: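 Compounds are added to genetically altered yeast, and growth is compared with cultures given vehicle alone to give percent inhibition.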
Assay [4] in a line: NCI Yeast Anticancer Drug Screen. Data for the cln2 rad14 strain (AID 165).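 Also: 0% = growth equal to vehicle treated cultures.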 The settings on record: S. cerevisiae cln2 rad14 strain, at 50.0 µM, hits give high values. Put shortly: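 Relative to vehicle controls, growth inhibition of compound-treated cln2 rad14 yeast was recorded.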
Assay [5] is described as follows: NCI Yeast Anticancer Drug Screen. Data for the bub3 strain (AID 167). The settings on record: S. cerevisiae bub3 mutant strain, at 50.0 µM, hits give high values. Put shortly: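 Steps: expose the mutant yeast strain to compound; grow alongside vehicle-treated cultures; measure growth; express inhibition against the vehicle cultures.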
The nature of assay [6]: NCI Yeast Anticancer Drug Screen. Data for the mlh1 rad18 strain (AID 175). The settings on record: S. cerevisiae mlh1 rad18 strain growth inhibition; at 50.0 µM; hits give high values. Put shortly:
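Test agents were incubated with a yeast strain of defined genotype (DNA damage repair defect). Inhibition of growth was derived by comparison with vehicle-exposed cultures.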

Structures are written as SMILES. About 79,000 compounds went through this panel and 15% of them were active in at least one assay; those are over-represented in the sample as a whole. A number with no mark means an inactive call. Activity calls are given as the source filed them. Rule as the data show it: active = growth inhibition above about 70%; inactive = the rest.

As for `CCc1cc2c(oc3c4ccccc4ccc23)c(=O)[nH]1`, the growth inhibition in assay [1] was -8.95%; in assay [2] it was -12.6%; in assay [3], -15.7%; in assay [4], -14.3%; in assay [5], -25.4%; in assay [6], -7.55%.

Consider `Cc1ccc(S(=O)(=O)OCOS(=O)(=O)c2ccc(C)cc2)cc1`, for which the growth inhibition is 23.1% in assay [1]; 22.2% in assay [2]; 4.95% in assay [3]; 3.15% in assay [4]; -34.4% in assay [5]; -25.2% in assay [6].

With `Nc1ccc2c(c1)C(=O)c1c(F)c(F)c(F)c(F)c1-2`, the growth inhibition in assay [1] is 16.6%; in assay [2], -0.9%; in assay [3] it was -10.7%; in assay [4], -13.2%; in assay [5], 4.85%; in assay [6], 11.9%.

On to `O=C(/C=C/c1ccc(O)cc1)NCCc1c[nH]c2ccc(O)cc12`, for which the growth inhibition is 0.75% in assay [1]; -10% in assay [2]; 10% in assay [3]; 8.35% in assay [4]; -3.7% in assay [5]; 7.75% in assay [6].

Regarding `CC(=O)C(=C(c1ccccc1)c1ccccc1)c1ccccc1`, the growth inhibition in assay [1] was -51.4%; in assay [2], -7.8%; in assay [3], -32.9%; in assay [4], -1.4%; in assay [5], -46.6%; in assay [6], 7.6%.

As to `Cc1cc(=O)c2c(F)ccc(F)c2[nH]1`, the growth inhibition is 0% in assay [1]; 4.5% in assay [2]; 13.9% in assay [3]; -36.4% in assay [4]; -7.85% in assay [5]; 12.7% in assay [6].

Consider `O=C(COc1ccc(Cl)cc1)NC(CO)(CO)CO`, for which the growth inhibition in assay [1] was 22.1%; in assay [2] it was 16.3%; in assay [3], 18.9%; in assay [4], 43%; in assay [5], 17.1%; in assay [6], 10.8%.

Take `Nc1ncc(Cl)cn1`: the growth inhibition in assay [1] was 19.6%; in assay [2], -21.4%; in assay [3], 8%; in assay [4] it was -25.2%; in assay [5], -22.3%; in assay [6], -23.6%.

As to `CCN(CC)CC(C)=O`, the growth inhibition in assay [1] was -31%; in assay [2], -58.3%; in assay [3] it was -82.5%; in assay [4], 14.8%; in assay [5] it was -11.9%; in assay [6] it was -6.1%.

In the case of `CCN(CC)CCN=C1Nc2ccccc2N(O)N1`, the growth inhibition in assay [1] was 0.55%; in assay [2] it was -1.5%; in assay [3] it was 11.6%; in assay [4] it was -23.3%; in assay [5] it was 12.6%; in assay [6], -2.95%.

Consider `COc1cc(-c2cc(OC)c(N)cc2Br)c(Br)cc1N`, for which the growth inhibition is 38.8% in assay [1]; 17.2% in assay [2]; 60.6% in assay [3]; 49.9% in assay [4]; 54.4% in assay [5]; 35.9% in assay [6].

Turning to `CCN(CC)C1=CC(=O)OC1OC` (centres undefined), the growth inhibition in assay [1] was -9.65%; in assay [2] it was 12.5%; in assay [3], 2%; in assay [4], 8.1%; in assay [5] it was 3.05%; in assay [6], -4.2%.

With `CCSSC12CCCN1C(=O)C1CCCN1C2=O` (centres undefined), the growth inhibition in assay [1] was 49%; in assay [2], 40.9%; in assay [3], 9.4%; in assay [4], -40%; in assay [5], 20.6%; in assay [6], 20.4%.

Consider `C=CC(=O)NC(=O)/C=C/c1cccnc1`, for which the growth inhibition is 17.4% in assay [1]; -8.05% in assay [2]; 1% in assay [3]; -3.25% in assay [4]; 10.7% in assay [5]; 5.5% in assay [6].

For `Cc1ccccc1/C1=C/CCCCCC1`, the growth inhibition was -8.1% in assay [1]; 11.3% in assay [2]; -10.4% in assay [3]; -21.6% in assay [4]; 19.5% in assay [5]; -5.05% in assay [6].

`CCOC(=O)c1ncc(Cl)cc1NC(=O)CC(=O)Nc1cc(Cl)cnc1C(=O)OCC`: the growth inhibition in assay [1] was 59.8%; in assay [2] it was -8%; in assay [3] it was 32.5%; in assay [4], -31.1%; in assay [5], 1.1%; in assay [6], 20.3%.

As for `CCOc1ccc(OCC)c(NC(=O)OC(C)C)c1`, the growth inhibition in assay [1] was -6.35%; in assay [2], -3.25%; in assay [3], 20.3%; in assay [4], -27.5%; in assay [5], 47.5%; in assay [6] it was 12.9%.

For the compound `CCOc1ccc(N=Nc2ccc3oc(=O)c(/C(C)=N/NC(=O)CC(=O)Nc4cccc(OC)c4)cc3c2)cc1`, the growth inhibition in assay [1] is 44.5%; in assay [2], 36%; in assay [3] it was 25.2%; in assay [4], -17.3%; in assay [5], -5%; in assay [6], 44.1%.

As to `c1ccc(-c2nc(-c3ccccc3)c(-c3ccccc3)[nH]2)cc1`, the growth inhibition in assay [1] was -0.85%; in assay [2] it was 28.1%; in assay [3], 12.2%; in assay [4], 11.2%; in assay [5] it was 5.05%; in assay [6], -36.2%.

Take `Cc1c(-c2ccccc2)[nH]c2cc(Cl)ccc2c1=O`: the growth inhibition was -28.9% in assay [1]; 2.55% in assay [2]; -16.4% in assay [3]; 13% in assay [4]; 16.9% in assay [5]; -10.3% in assay [6].

As to `CC1(C)C(=O)CC1C(=O)O` (centres undefined), the growth inhibition in assay [1] is 4.55%; in assay [2], -0.25%; in assay [3], -0.45%; in assay [4], 12.3%; in assay [5], 7.5%; in assay [6], 8.75%.

With `CC(O)C1CC1` (centres undefined), the growth inhibition is -17% in assay [1]; -40.8% in assay [2]; 9.3% in assay [3]; 1.65% in assay [4]; -2.2% in assay [5]; -5.7% in assay [6].

For the compound `CCOC(=O)/C(N=O)=C(/C)O`, the growth inhibition in assay [1] is 13.8%; in assay [2], 5.9%; in assay [3], 4.8%; in assay [4], -7.95%; in assay [5] it was 11.4%; in assay [6], 11.3%.

On to `O=C(c1ccccc1)c1cc(Cl)ccc1N1C(=O)C=CC1=O`, for which the growth inhibition in assay [1] was 99.2% (active); in assay [2], 99.7% (active); in assay [3], 99.7% (active); in assay [4], 99.2% (active); in assay [5], 99% (active); in assay [6] it was 99.5% (active).

`CN(C)CCCC1c2ccccc2Oc2ccc(C(F)(F)F)cc21` (centres undefined): the growth inhibition in assay [1] is -9.45%; in assay [2], -28.4%; in assay [3], -11.9%; in assay [4], -25.1%; in assay [5], 41.9%; in assay [6], 31.2%.

Take `C/C(N=NC(=S)N1CCCCC1C)=C1\C=CC=CN1O` (centres undefined): the growth inhibition was 49.2% in assay [1]; 4.25% in assay [2]; 54.7% in assay [3]; 89.4% (active) in assay [4]; 20.1% in assay [5]; 20.6% in assay [6].

On to `CCOC(=O)CCCN(c1sc(C)c(-c2ccccc2)c1C(=O)OCC)S(=O)(=O)c1ccc(C)cc1`, for which the growth inhibition is -16.6% in assay [1]; -3.25% in assay [2]; -14.6% in assay [3]; -29.3% in assay [4]; -3.75% in assay [5]; 4.5% in assay [6].

For the compound `c1cc2c3c(cccc3c1)-c1nc3ccccc3nc1-2`, the growth inhibition is -5.1% in assay [1]; -21.4% in assay [2]; -5.2% in assay [3]; 4.05% in assay [4]; 0.2% in assay [5]; 19.8% in assay [6].

On to `O=C(CCl)NC(=O)NC1=C(Cl)C(=O)c2ccccc2C1=O`, for which the growth inhibition in assay [1] is 98% (active); in assay [2], 98.6% (active); in assay [3], 98.3% (active); in assay [4], 97.7% (active); in assay [5], 98.3% (active); in assay [6], 97.7% (active).

As to `Nc1nc2c(ncn2C2OC(COC(=O)c3ccccc3)C(OC(=O)c3ccccc3)C2OC(=O)c2ccccc2)c(=O)[nH]1` (centres undefined), the growth inhibition in assay [1] is -25.9%; in assay [2], -12.8%; in assay [3], -0.6%; in assay [4], 11.5%; in assay [5] it was 0.9%; in assay [6], -7.65%.

`CCCCS/C=C1\CC2OC(=O)C3(C)CCCC(C)(C1=O)C23` (centres undefined): the growth inhibition in assay [1] was -1.85%; in assay [2] it was 15.2%; in assay [3] it was 8.15%; in assay [4] it was -3%; in assay [5], 11.5%; in assay [6] it was 26.6%.

For `CC[N+](C)(C)CCOP(=O)(c1ccccc1)c1ccccc1`, the growth inhibition in assay [1] was 2.4%; in assay [2], 6.35%; in assay [3] it was -15.1%; in assay [4], 4.6%; in assay [5] it was -2.2%; in assay [6], 9.5%.

As for `CCC(=O)C(CCN(C)C)c1ccccc1` (centres undefined), the growth inhibition is -10.4% in assay [1]; -0.85% in assay [2]; 9.9% in assay [3]; -22.6% in assay [4]; -11.1% in assay [5]; -7.9% in assay [6].

For `O=C(c1cccc(C(F)(F)F)c1)c1ccccc1Cc1ccccc1`, the growth inhibition in assay [1] is 3.85%; in assay [2], 13.9%; in assay [3] it was 12.2%; in assay [4], -28.1%; in assay [5] it was 14.2%; in assay [6], 42%.

For the compound `COc1cc(NS(=O)(=O)c2ccccc2)c2nc3ccc(Cl)cc3nc2c1`, the growth inhibition was 3.6% in assay [1]; -8.4% in assay [2]; -25.1% in assay [3]; 3.3% in assay [4]; -7.25% in assay [5]; 12.3% in assay [6].

For `OC1CNC(=S)NC1`, the growth inhibition in assay [1] was -8.85%; in assay [2], -10.2%; in assay [3], -12.6%; in assay [4] it was -22.2%; in assay [5], -5.2%; in assay [6] it was 12.9%.

For the compound `CC1C2(C)OC(=N)C(C#N)(C(c3ccco3)O2)C1(C#N)C#N` (centres undefined), the growth inhibition in assay [1] was 6.75%; in assay [2], 3.1%; in assay [3], -6.55%; in assay [4], 5.95%; in assay [5], -9.65%; in assay [6] it was -1.4%.

For the compound `CCO/C(=C/[S+](C)C)c1ccccc1`, the growth inhibition in assay [1] was 0.55%; in assay [2], -4.4%; in assay [3], -19.9%; in assay [4], 2.95%; in assay [5], 9.3%; in assay [6] it was 5.35%.

On to `O=C(Nc1ccc(Cl)cc1)P(=O)(O)c1ccccc1`, for which the growth inhibition in assay [1] is -11.8%; in assay [2], -0.95%; in assay [3], -23.1%; in assay [4], -26.8%; in assay [5], -16.8%; in assay [6] it was 18.1%.

These data come from PubChem BioAssay (NCI).
